# Screening results (PubChem)
# M18AAP inhibitor = blocks P. falciparum M18 aspartyl aminopeptidase | recombinant PfM18AAP, H-Glu-NHMec fluorogenic cleavage | inhibition, % at 7.35 µM | 290,000 tested, 1.2% active | AID 1822;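 active = inhibition above the campaign mean inhibition over all tested compounds plus 3 SD, cut at about 28% in these data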
# pPAFAH FP inh = pPAFAH (human) enzyme inhibition; Q13093; recombinant pPAFAH, FP-rhodamine probe fluorescence polarization; 330,000 tested, 1.5% active; inhibition, % at 3.39 µM;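 active = inhibition above the mean inhibition across the screen plus 3 SD, cut at about 25% in these data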;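 note: inhibitors block binding of the rhodamine activity-based probe so polarization drops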
# PAFAH2 FP inh = inhibitors of human PAFAH2 | 340,000 tested, 0.99% active | inhibition, % at 3.39 µM | AID 492956 | recombinant PAFAH2, FP-rhodamine activity probe, fluorescence polarization | Q99487;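 active = inhibition above the mean over all tested compounds plus 3 SD, cut at about 30% in these data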;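 note: inhibitors block probe labeling of enzyme so polarization drops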
# PAFAH1B3 FP inh = blocks human PAF acetylhydrolase 1B catalytic subunit 3. inhibition, % at 3.39 µM. 340,000 tested, 0.28% active. Q15102. recombinant PAFAH1B3, FP-rhodamine probe, fluorescence polarization;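 active = inhibition above the screen-wide average of all tested compounds plus 3 SD, cut at about 25% in these data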
# Target sequence (Q15102 whole entry, looked up): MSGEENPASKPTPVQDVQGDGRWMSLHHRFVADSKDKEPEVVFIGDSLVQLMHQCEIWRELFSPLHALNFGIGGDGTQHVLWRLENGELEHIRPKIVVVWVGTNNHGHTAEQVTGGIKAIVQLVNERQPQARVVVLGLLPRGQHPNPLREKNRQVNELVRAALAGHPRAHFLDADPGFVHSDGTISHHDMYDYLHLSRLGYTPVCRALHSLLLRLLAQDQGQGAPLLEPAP
# PAFAH1B2 inh = PAFAH1B2 (human) inhibition; P68402; recombinant PAFAH1B2, FP-rhodamine activity probe, fluorescence polarization; inhibition, % at 3.39 µM; 340,000 tested, 1.2% active;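 active = inhibition above the mean of all tested compounds plus 3 SD, cut at about 24% in these data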
# Target sequence (P68402 whole entry, looked up): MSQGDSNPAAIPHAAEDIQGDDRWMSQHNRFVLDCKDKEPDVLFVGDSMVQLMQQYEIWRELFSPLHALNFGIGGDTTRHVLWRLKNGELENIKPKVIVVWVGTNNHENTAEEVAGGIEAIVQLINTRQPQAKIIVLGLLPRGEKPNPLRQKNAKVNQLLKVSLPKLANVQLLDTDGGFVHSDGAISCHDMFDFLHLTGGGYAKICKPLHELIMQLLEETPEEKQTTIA
# DSG3 Ab inh = inhibitors of pemphigus antibody binding to human desmoglein-3; DSG3-coupled beads, scFv-anti-DSG3-GFP binding, flow cytometry; stronger effect = lower value; binding (percent of control), % at 10 µM; AID 588358; 310,000 tested, 0.48% active;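 active = binding more than 3 SD below its plate's average and above zero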;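 note: hits lower antibody fragment binding to DSG3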
# A number is an active result; 0 = inactive; - = no result given. An excerpt weighted towards active compounds, which were near 3.8% of everything screened.
SMILES,M18AAP inhibitor,pPAFAH FP inh,PAFAH2 FP inh,PAFAH1B3 FP inh,PAFAH1B2 inh,DSG3 Ab inh
CCC[C@@H]1CCCO[C@@](C(=O)NCCN2CCOCC2)(C(F)(F)F)C1,-,0,0,0,0,0
Cc1ccn2cc(-c3cccc(NC(=O)C(C)C)c3)nc2c1,0,0,0,0,0,0
Cc1cccc(C)c1N1C(=O)[C@@H]2C(c3ccccc3Cl)=NO[C@@H]2C1=O,0,0,0,0,0,-
CC(=O)c1ccc(NC(=O)CN2C(=O)/C(=C/C=C/c3ccccc3)SC2=S)cc1,0,0,0,0,0,80.2
CCN1CCN(C(=S)c2ccc(OCC(=O)Nc3ccc(OC)cc3)cc2)CC1,0,0,0,0,0,0
C[C@@H]1CN([C@H](C)CO)C(=O)CCCn2cc(nn2)CO[C@H]1CN(C)C(=O)Nc1ccc(-c2cccs2)cc1,-,-,-,-,-,0
CN(C)S(=O)(=O)c1cccc(NC(=S)N/N=C/c2ccco2)c1,0,0,0,0,0,0
CCN(CC)CCC(O)(c1ccc2c(c1)OCO2)c1cc(OC)c(OC)c(OC)c1 (stereo unspecified),-,-,0,0,0,-
C[C@@H]1CN([C@@H](C)CO)C(=O)CCCn2nncc2CO[C@H]1CN(C)C(=O)c1ccccc1,-,-,-,-,-,0
CC(C)(C)c1ccc(C(=O)CC(Sc2ccc(Cl)cc2)C(=O)O)cc1 (stereo unspecified),0,0,40,0,83,0
Cc1ccccc1NC(=O)CSc1ccsc1[N+](=O)[O-],0,27.0,0,0,0,0
CN(Cc1ccc(C(C)(C)C)cc1)C(=O)c1ccc2c(c1)OCO2,-,-,0,0,0,0
O=C1Nc2ccccc2/C1=N\N=C\C1=C(N2CCOCC2)C(=C\c2ccccc2)/CC1,0,0,0,0,0,80
COc1ccc(CN(C(=O)COc2ccccc2)c2ccccc2C(=O)O)cc1,0,0,0,0,0,0
CCC[n+]1c(C)sc2c(OC)ccc(OC)c21,28,0,0,0,0,0
CC1CCCCC12NC(=O)N(CC(=O)N1CCN(S(=O)(=O)c3ccc(Cl)s3)CC1)C2=O (stereo unspecified),-,-,-,-,-,0
Cc1ccc(S(=O)(=O)Oc2ccc(/C=C3\C(=N)N4N=C(S(C)(=O)=O)SC4=NC3=O)cc2)cc1,0,0,0,0,60,0
Cc1ccc(-c2nc3sc(C#N)c(N)n3c(=O)c2C#N)cc1,0,0,0,0,0,68
OC[C@H]1O[C@@H](Oc2cc(O)cc(/C=C/c3ccc(O)cc3)c2)[C@H](O)[C@@H](O)[C@@H]1O,39.6,0,-,-,-,-
CCOC(=O)C(NC(=O)CCl)(Nc1sc(C)c(CC)c1C#N)C(F)(F)F (stereo unspecified),0,0,0,0,0,0
COc1ccc(C(=O)NCc2nnc(SCC(=O)NCc3ccco3)o2)cc1,0,0,0,0,0,0
CCOC(=O)Cn1ccc(NC(=O)c2ccc(F)cc2)n1,0,0,0,0,0,0
Cc1c(O)ccc(-c2n[nH]c(C(=O)O)c2-c2nc3ccccc3s2)c1O,30,0,0,0,0,0
Cc1cc2oc(=O)cc(CNc3ccccc3F)c2cc1O,0,0,0,0,0,0
Cc1ccc(C)c(N2CCN(C(=O)c3ccc4nc(-c5ccco5)c(-c5ccco5)nc4c3)CC2)c1,0,31.1,0,0,0,69.4
SMILES,M18AAP inhibitor,pPAFAH FP inh,PAFAH2 FP inh,PAFAH1B3 FP inh,PAFAH1B2 inh,DSG3 Ab inh
Cc1cccc(OCc2nnc(SCC(=O)Nc3ccc(C)c(C)c3)o2)c1,0,0,0,0,0,65.5
CCCc1cc(=O)oc2cc(C)c(CN3CCCC3)c(O)c12,0,25,0,0,0,0
Cc1cc(S(=O)(=O)Nc2ccc(C(=O)NC3CC3)cc2)ccc1F,-,-,-,-,-,0
COc1ccc(OC)c(NC(=O)C(=O)NNC(=O)C23CC4CC(CC(C4)C2)C3)c1,0,0,-,-,-,0
CSc1ccccc1OCc1cc(C(=O)NCCC2=CCCCC2)no1,0,0,0,0,0,25
O=C(C[C@@H]1C/C=C\C[C@@H](Cc2ccc(F)cc2)C(=O)OC[C@@H]2CCCN2C1=O)NCCO,-,0,0,0,47,0
CN1CCN(c2nc3cc(N4CCOCC4)ccc3s2)CC1,-,-,-,-,-,0
COc1ccc(OC)c(/C=C2\SC(=S)N(NS(=O)(=O)c3ccc(C)cc3)C2=O)c1,0,25.7,0,0,0,0
CCn1c(C)nc2cc(C(=O)NNC(=O)Nc3cccc(Cl)c3)ccc21,31,0,-,-,-,0
COc1ccccc1Nc1nc2ccccc2n1C,0,28,0,0,0,0
O=C(Cc1ccccc1)Nc1c2c(nn1-c1cccc(Cl)c1)CS(=O)(=O)C2,0,0,0,0,0,86
CC(C)(C)c1ccc(OCC(=O)NCc2ccco2)c(Br)c1,0,28,0,0,0,-
CC(C)CN1CCN(Cc2cn(C)c3ccccc23)CC1CCO (stereo unspecified),0,0,0,0,0,0
CCC(C)(C)C1CCc2[nH]nc(C(=O)NCC3CC3)c2C1 (stereo unspecified),-,0,0,0,0,0
O=C(c1ccc(Cl)cc1Cl)N1CCN(c2ccc(N3CCOCC3)nn2)CC1,-,0,0,0,0,0
O=C(C[C@H]1C/C=C\CC[C@H](Cc2ccc(F)cc2)C(=O)O[C@@H](c2ccccc2)CNC1=O)N[C@@H](CO)Cc1ccccc1,-,0,0,0,25,0
Cn1cc(C(=O)N/N=C/C2=C(N3CCOCC3)C(=C\c3ccccc3)/CC2)ccc1=O,0,0,0,0,0,0
Cc1cccc(OCCn2cc(/C=N/NC(=O)c3ccncc3)c3ccccc32)c1,0,28,0,0,0,0
O=C(C(=O)N(Cc1ccccc1)Cc1ccccc1)c1c(-c2ccccc2)[nH]c2ccccc12,-,-,0,0,0,0
COc1ccc(/C=C2\C(=O)ON=C2c2ccccc2)cc1,0,0,0,0,0,0
COc1ccccc1NS(=O)(=O)c1cccc(C(=O)N/N=C/c2ccc([N+](=O)[O-])o2)c1,-,-,0,0,0,0
C[C@H]1CCC[C@]2(C)C[C@H]3OC(=O)C(CN4CCCCCC4)[C@H]3C=C12 (stereo partly specified),0,0,0,0,30,0
CCOc1ccc([C@@H]2CC=C(C(=O)O)[C@H](c3ccc(F)cc3)N2S(=O)(=O)c2ccc(C)cc2)cc1,-,0,0,0,0,0
COc1cccc2c1C(=O)c1c(O)c3c(c(O)c1C2=O)C[C@@](O)(C(=O)CO)C[C@@H]3OC1CC(N)C(O)C(C)O1 (stereo partly specified),-,-,54,52,52,0
O=C(COC(=O)Cc1ccsc1)Nc1ccc(F)cc1Cl,-,28.7,0,0,0,0
SMILES,M18AAP inhibitor,pPAFAH FP inh,PAFAH2 FP inh,PAFAH1B3 FP inh,PAFAH1B2 inh,DSG3 Ab inh
C/C(=N\OC(=O)c1ccc(F)cc1)c1nccs1,0,0,33,0,0,0
O=C(NCCc1ccccc1)C1CCCN1C(=O)Nc1cccc(Cl)c1 (stereo unspecified),0,0,0,0,27,0
COc1cc(OC)cc(C2C(C#N)=C(N)Oc3n[nH]c(-c4cccnc4)c32)c1 (stereo unspecified),0,0,0,0,0,0
CN(CC(=O)Nc1ccc(OC(F)(F)F)cc1)C(=O)c1ccccc1SCC(=O)N1CCCC1,-,-,0,0,0,0
CC1CCc2[nH]c3ccc(C(=O)N(C)CC(=O)Nc4ccc(F)cc4)cc3c2C1 (stereo unspecified),0,0,49,0,39,0
Cn1cnnc1SCc1ccc(-c2ccc(Br)cc2)o1,0,26,0,0,0,0
CCc1ccc(-c2cc(C(=O)Nc3ccc(S(=O)(=O)NC(C)=O)cc3)c3ccccc3n2)cc1,0,0,0,0,0,63
COCCn1c(-c2ccco2)csc1=Nc1cccnc1,0,0,0,0,0,0
